Source: PubChem
The list is not random: actives were taken first. Their share in the collection is about 3.3%.
AmpC detergent: qHTS Inhibitors of AmpC Beta-Lactamase (assay with detergent) | P00811 | AmpC hydrolysis of nitrocefin, absorbance 480 nm, 0.01% Triton | Potency, µM (titrated, usually from 114 µM), hits mostly inhibitors | actives 0.041% (n = 370,000); further: nearly all actives have a fitted effect of over 25% in size
Target sequence (P00811 whole entry, looked up): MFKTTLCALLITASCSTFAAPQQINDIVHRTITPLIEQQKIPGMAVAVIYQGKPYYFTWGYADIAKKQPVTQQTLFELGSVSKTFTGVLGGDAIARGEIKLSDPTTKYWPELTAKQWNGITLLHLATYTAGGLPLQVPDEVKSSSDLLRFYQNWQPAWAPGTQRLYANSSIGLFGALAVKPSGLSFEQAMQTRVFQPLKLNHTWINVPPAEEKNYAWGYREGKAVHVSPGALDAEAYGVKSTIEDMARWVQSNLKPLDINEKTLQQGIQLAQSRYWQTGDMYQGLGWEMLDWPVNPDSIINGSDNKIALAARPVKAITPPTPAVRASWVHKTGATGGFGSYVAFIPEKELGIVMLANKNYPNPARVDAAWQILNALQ
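20 mM phosphate pH 7.0 + 0.01% (detergent screen) or 0.0001% Triton X-100; 5.3 nM AmpC reagent; cpd preinc 15 min RT; nitrocefin (800 uM stock) to start; A480 q20 s × 4 min; Activity was normalised to no-enzyme and no-compound control wells.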
Sm TGR inh: qHTS Assay for the Inhibitors of Schistosoma Mansoni Peroxiredoxins. Potency, µM (doses to about 114 µM), actives largely listed as inhibitors. purified TGR, DTNB reduction, TNB absorbance 405 nm. AID 485364, 2010. Schistosoma mansoni thioredoxin glutathione reductase (TGR), Q962Y6. actives 3% (n = 360,000); further: nearly all actives have a fitted effect of over 60% in size
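TGR 20 nM + NADPH 100 uM (dispensed conc.), cpd preinc 15 min RT; start with NADPH (500 uM addition) then DTNB (15 mM addition). Kinetic TNB absorbance, 405 nm filter. Four-parameter Hill fit across titration.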
AmpC inh no detg: qHTS Inhibitors of AmpC Beta-Lactamase (assay without detergent); actives 0.52% (n = 330,000); Potency, µM (titrated, usually from 57.1 µM), hits mostly inhibitors; AmpC nitrocefin hydrolysis, absorbance 480 nm, 0.0001% Triton; further: nearly all actives have a fitted effect of over 20% in size
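AmpC (5.3 nM in the dispensed reagent) in 20 mM phosphate pH 7.0 with 0.01% (detergent screen) or 0.0001% Triton X-100 was preincubated with compounds for 15 min at room temperature. Nitrocefin was then added from an 800 uM solution, and hydrolysis was followed at 480 nm.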
Large screens that a line does not name were inactive. The call rests on the fitted dose curve; in most records, active means well fitted curve in the direction sought with a large enough effect; inconclusive means small, poorly fitted or top-dose-only effect, or another doubt; inactive means no such curve, though single readings can be large; an effect the other way counts as inactive or inconclusive.

O=C(CN1CCCN(Cc2ccccc2Cl)S1(=O)=O)NCc1ccccc1	none (no result: AmpC inh no detg)
CC1(C)CC(=O)C(N=Nc2ccc(S(=O)(=O)N3CCOCC3)cc2)=C(O)C1	Sm TGR inh 39.8µM
CCCC(=O)Nc1ccc(Cl)c(NC(=O)c2cccc(OC)c2)c1	Sm TGR inh 8.91µM
Nc1nn(-c2ccccc2)nc1C(=O)OCc1ccc(Cl)cc1	none (no result: AmpC inh no detg)
COc1ccc(C2/C(=C(\O)c3ccc4c(c3)OCCO4)C(=O)C(=O)N2c2nc(C)c(C(C)=O)s2)cc1 (configuration not stated)	none
O=C(O)c1cc(-c2ccco2)nc2ccccc12	Sm TGR inh inconclusive
COc1ccc(-n2c(C)nc3cc(C(=O)NC4CCCC4)ccc32)cc1	none (no result: AmpC inh no detg)
O=C(/C=C/c1ccc(Br)o1)OCc1nc2ccsc2c(=O)[nH]1	AmpC detergent inconclusive, Sm TGR inh 44.7µM
O=[N+]([O-])c1cc(-c2nc(-c3ccccc3)no2)ccc1N1CCN(c2ccccc2)CC1	AmpC detergent inconclusive (no result: AmpC inh no detg)
Cc1ccccc1CCNC(=O)c1ccc2c(c1)nc1n2CCCCC1	none (no result: AmpC inh no detg)
Cc1ccc(C2=Nc3ccccc3N(CC(=O)Nc3ccccc3C)C(=O)C2)cc1C	none (no result: AmpC inh no detg)
CCC(C)(C)n1nnnc1C(c1ccc(O)c(OC)c1)N1CCc2ccccc2C1 (configuration not stated)	Sm TGR inh 0.251µM
CN(C)c1ccc(CNC(=O)Cc2ccc(NC(=O)N3CCCCc4ccccc43)cc2)cc1	none (no result: AmpC inh no detg)
Cc1c(Nc2cc(Cl)c3nonc3c2[N+](=O)[O-])c(=O)n(-c2ccccc2)n1C	none
O=C(CSc1nnc(-c2ccco2)o1)c1ccc[nH]1	Sm TGR inh 28µM
Fc1ccc(-n2ncc3c(N4CCC(Cc5ccccc5)CC4)ncnc32)cc1	none (no result: AmpC inh no detg)
c1ccc(C2=Nc3ccccc3OC2)cc1	Sm TGR inh 50µM
Cc1c(Nc2cc(N3CCOCC3)c3nonc3c2[N+](=O)[O-])c(=O)n(-c2ccccc2)n1C	Sm TGR inh 18µM
Cn1c(=O)oc2cc(S(=O)(=O)NCc3ccco3)ccc21	Sm TGR inh inconclusive
O=C(CCC(=O)N1CC2CCCN2c2ccccc21)NCc1ccccc1F (configuration not stated)	none (no result: AmpC inh no detg)
CCCC1=C/C(=C/c2ccc(-c3ccccc3OC)o2)C(=O)O1	AmpC detergent inconclusive, Sm TGR inh 22µM, AmpC inh no detg 32µM
NC(=O)CSc1nnc(-c2cccs2)n1Cc1ccco1	none
O=c1[nH]c(CN2CCCC2)nc2sc3c(c12)CCC3	none
COc1ccccc1NC(=O)CSc1oc(-c2cccs2)nc1S(=O)(=O)c1ccccc1	none (no result: AmpC inh no detg)
O=C(NCc1cccnc1)/C(=C/c1ccc(-c2cccc(C(F)(F)F)c2)o1)NC(=O)c1ccccc1	none
Cc1ccc(CN2C(=O)CC(Nc3ccc(N4CCOCC4)cc3)C2=O)cc1 (configuration not stated)	Sm TGR inh 39.8µM
O=S(=O)(c1ccccc1)c1nc(-c2ccccc2)oc1NCc1cccnc1	none
Cc1ccc(CCNC(=O)c2cc3n(n2)CCCN(Cc2ccc(C)cc2)C3=O)cc1	none (no result: AmpC inh no detg)
COc1cc(C(=O)NCc2nc3cccnc3n2Cc2ccc(C)cc2)cc(OC)c1OC	none (no result: AmpC inh no detg)
CCCCC(=O)Nc1ccc(OCc2cc(=O)n3ccc(C)cc3n2)cc1	none (no result: AmpC inh no detg)
COc1cc(NC(=O)Cn2c(=O)ccc3cc(S(=O)(=O)N4CCCC4)ccc32)cc(OC)c1	none (no result: AmpC inh no detg)
O=C(CNc1ccccc1)N/N=C/c1cc([N+](=O)[O-])ccc1N1CCCC1	AmpC inh no detg 7.94µM
CCCCC1C(=O)N(c2ccccc2)N(c2ccc(O)cc2)C1=O (configuration not stated)	AmpC detergent inconclusive, Sm TGR inh 10µM
CCOC(=O)c1c(NC(=O)CSc2cn(CCNC(=O)c3ccc(OC)c(OC)c3)c3ccccc23)sc2c1CCC2	none (no result: AmpC inh no detg)
COc1ccccc1NC(c1ccc(Cl)cc1)c1nnc(-c2cccc(F)c2)o1 (configuration not stated)	none (no result: AmpC inh no detg)
CCC(=O)Nc1ccc(SC#N)cc1C	AmpC detergent inconclusive
COc1ccc(N2C(=O)CC(Nc3ccc(N4CCOCC4)cc3)C2=O)c(OC)c1 (configuration not stated)	Sm TGR inh 28.2µM
CN(C)c1ccc(CNC(=O)C2COc3ccccc3C2)cc1 (configuration not stated)	none (no result: AmpC inh no detg)
Cc1ccc(NC(=O)c2ccc(CNS(=O)(=O)c3ccc4c(c3)C(C)(C)C(=O)N4C)cc2)cc1F	none (no result: AmpC inh no detg)
Cc1cc(NC(=S)NC(=O)C2CC2)ccc1Br	Sm TGR inh inconclusive
O=C1CC(N2CC=C(c3ccccc3)CC2)C(=O)N1c1ccc(F)cc1 (configuration not stated)	AmpC detergent inconclusive, Sm TGR inh 8.9µM, AmpC inh no detg 45µM
CCCCNC(=O)Oc1c(Br)cc2sc(=O)oc2c1Br	AmpC detergent 44.7µM, AmpC inh no detg inconclusive
COc1ccc2c(c1)CC1(CN2C)C(=O)NC(=O)N(c2ccc(F)cc2)C1=O (configuration not stated)	Sm TGR inh inconclusive
O=C(NCc1ccccc1Cl)c1ccc2c(c1)N(Cc1ccccc1)C(=O)c1ccccc1S2	none (no result: AmpC inh no detg)
O=C(Nc1nc2ccccc2s1)c1cc(-c2ccco2)nc2ccccc12	none
CCOC(=O)CN1CC23C=CC(O2)C(C(=O)NC2CCCCCC2)C3C1=O (configuration not stated)	none
O=C(NCc1ccco1)C1CCN(c2nnc(-n3cccc3)s2)CC1	AmpC inh no detg 0.79µM
Cc1ccc(-c2nnc3ccccc3c2C(=O)Nc2ccc(C)c(F)c2)cc1	none (no result: AmpC inh no detg)
CCC(=O)Nc1ccc(Cl)c(NC(=O)c2cccnc2)c1	none
CCOP(=O)(OCC)c1cccc(P(=O)(c2ccccc2)c2ccccc2)c1O	none
Cc1cccn2c(=O)c3cc(C#N)c(=NC(=O)c4ccco4)n(Cc4ccco4)c3nc12	Sm TGR inh inconclusive
COc1cccc(-c2nc(CS(=O)(=O)CC(=O)Nc3c(C)cc(C)cc3C)c(C)o2)c1	none (no result: AmpC inh no detg)
CCCCOC(=O)c1ccc(NC(=O)/C(C#N)=C/c2ccc(-c3ccccc3)o2)cc1	none (no result: AmpC inh no detg)
Cc1cccc(Nc2ccc3nonc3c2[N+](=O)[O-])c1C	none
Cc1nc(NS(=O)(=O)c2ccccc2)sc1NC(=O)Nc1ccc(Cl)cc1	Sm TGR inh 5.62µM, AmpC inh no detg 15.8µM
COc1ccc(NC(=O)Cn2c(=O)n(CCCC(=O)NCCc3ccc(C)cc3)c(=O)c3ccccc32)cc1Cl	none (no result: AmpC inh no detg)
Cc1ccnc(SCC(=O)N2CCc3ccccc3C2)n1	Sm TGR inh 32µM
Cc1ccc(NC(=O)Cn2c(=O)n(CC3CCCO3)c(=O)c3ccccc32)cc1 (configuration not stated)	none (no result: AmpC inh no detg)
O=[N+]([O-])c1ccc(Sc2nccn2Cc2ccccc2)c([N+](=O)[O-])c1	Sm TGR inh 28µM
O=C(Nc1cccc(OCc2cc(=O)n3ccccc3n2)c1)Nc1cccc(C(F)(F)F)c1	none (no result: AmpC inh no detg)
Cc1ccc(S(=O)(=O)/N=C(/Nc2cccc(C(=O)O)c2)c2ccccc2)cc1	none
Cc1cc2c(cc1S(=O)(=O)Nc1cc(C(F)(F)F)cc(C(F)(F)F)c1)OCC(=O)N2	none (no result: AmpC inh no detg)
CCn1nc([N+](=O)[O-])c(C(C#N)c2nc3ccccc3n2C)c(Cl)c1=O (configuration not stated)	Sm TGR inh 14µM
